# Assay results as given in paper PMC5540273 (PLoS ONE, 2017).
# Columns and labels:
# Conditions in all cases: concentration: 1 μM, replicates: in singlicate; n = 1
# MAP3K15 = test system: MAP3K15
# MAP3K1 = test system: MAP3K1
# MAP3K2 = test system: MAP3K2
# MAP3K3 = test system: MAP3K3
# MAP3K4 = test system: MAP3K4
# MAP4K2 = test system: MAP4K2
# MAP4K3 = test system: MAP4K3
# MAP4K4 = test system: MAP4K4
# MAP4K5 = test system: MAP4K5
# MAPKAPK2 = test system: MAPKAPK2
# MAPKAPK5 = test system: MAPKAPK5
# MARK1 = test system: MARK1
# MARK2 = test system: MARK2
# MARK3 = test system: MARK3
# MARK4 = test system: MARK4
# MAST1 = test system: MAST1
# MEK1 = test system: T1, MEK1
# T1 construct: gene MAP2K1
# MEK2 = test system: T2, MEK2
# T2 construct: gene MAP2K2
# MEK3 = test system: T3, MEK3
# T3 construct: gene MAP2K3
# MEK4 = test system: T4, MEK4
# T4 construct: gene MAP2K4
# 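Further: KINOMEscan kinase panel screen.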
SMILES,%Inh (MAP3K15),%Inh (MAP3K1),%Inh (MAP3K2),%Inh (MAP3K3),%Inh (MAP3K4),%Inh (MAP4K2),%Inh (MAP4K3),%Inh (MAP4K4),%Inh (MAP4K5),%Inh (MAPKAPK2),%Inh (MAPKAPK5),%Inh (MARK1),%Inh (MARK2),%Inh (MARK3),%Inh (MARK4),%Inh (MAST1),%Inh (MEK1),%Inh (MEK2),%Inh (MEK3),%Inh (MEK4)
Nc1ncnc2c1nc(-c1ccccc1)n2-c1ccccc1 [SKF-97293],22%,34%,28%,14%,35%,18%,3%,0%,2%,0%,0%,27%,0%,39%,33%,47%,15%,14%,50%,35%
CCc1ccc(-c2ccc3c(c2)-c2c(cnn2C)S(=O)(=O)N3C)cc1,0%,34%,0%,0%,23%,0%,3%,0%,1%,13%,0%,0%,0%,3%,7%,0%,1%,0%,0%,6%
CN(C)Cc1ccc(-c2ccc3c(Nc4ccc(Oc5ccccn5)cc4)ccnc3c2)o1 [GW567148],0%,14%,0%,0%,0%,5%,0%,6%,61%,3%,0%,2%,0%,0%,13%,11%,94.7%,96.8%,0%,26%
Cc1ccc(F)c(C(=O)Nc2cccc(-c3nn4ccccc4c3-c3ccnc(Nc4cccc(F)c4)n3)c2)c1F [GSK361061],24%,31%,16%,0%,44%,0%,18%,25%,80%,23%,0%,0%,14%,0%,14%,0%,3%,0%,0%,37%
CSc1cccc2c(-c3ccncn3)c(-c3ccc(F)cc3)nn12 [GW514786],21%,14%,0%,0%,0%,0%,0%,2%,0%,67%,0%,0%,0%,0%,0%,0%,0%,0%,0%,4%
Cn1cc(-c2ccc3c(c2)CCN3C(=O)Cc2cccc(F)c2)c2c(N)ncnc21 [GSK2603358],0%,15%,84%,50%,66%,18%,64%,0%,57%,31%,0%,69%,0%,0%,34%,5%,15%,0%,0%,26%
Cc1occc1-c1ncc(OC[C@@H](N)Cc2c[nH]c3ccccc23)cc1-c1ccc2[nH]nc(C)c2c1.O=C(O)C(F)(F)F [GSK682037],10%,11%,96.9%,98.6%,22%,99.3%,99.4%,99.2%,99.6%,0%,0%,44%,62%,68%,33%,35%,7%,0%,90.7%,43%
Cc1ccc(C(=O)Nc2ccc(Nc3ccnc4cc(-c5nccs5)ccc34)cc2O)cc1.Cl [GW494702],16%,14%,0%,0%,19%,0%,0%,5%,71%,17%,0%,0%,0%,0%,0%,15%,13%,0%,0%,21%
O=c1[nH]cc(-c2ccc(N3CCOCC3)cc2)c2sc(-c3cn[nH]c3)cc12 [GSK2276055],0%,16%,12%,0%,21%,27%,0%,1%,2%,0%,2%,0%,0%,0%,0%,0%,0%,9%,17%,5%
Cc1cccc(NC(=O)Nc2ccc(Oc3ncnc4ccn(C)c34)cc2)c1,0%,0%,0%,0%,0%,0%,0%,0%,0%,0%,0%,0%,0%,6%,0%,0%,0%,29%,5%,0%
O=C(Nc1ccccc1F)NC1CCN(c2ccnc(Nc3ccc(F)cc3)n2)CC1 [GSK1379800],0%,13%,0%,0%,0%,0%,0%,0%,0%,6%,0%,0%,0%,0%,2%,0%,0%,0%,0%,4%
COc1cc2c(cc1OCCN1CCNCC1)ncc1c3ccc(C#N)cc3[nH]c21,90.1%,33%,4%,14%,7%,51%,8%,32%,5%,0%,0%,0%,8%,0%,0%,83%,34%,57%,34%,18%
Oc1cc(Nc2ccnc3cc(I)ccc23)ccc1F [GW552771],11%,7%,9%,0%,0%,0%,0%,67%,100%,24%,0%,0%,0%,0%,5%,20%,0%,0%,11%,34%
O=C(Nc1cccc(-c2nn3ccccc3c2-c2ccnc(Nc3cccc(F)c3)n2)c1)c1c(F)ccc(F)c1Cl [GSK357952],66%,0%,20%,7%,24%,0%,1%,28%,51%,14%,0%,0%,3%,3%,0%,0%,0%,15%,0%,25%
CN1CCN(CCCNc2nccc(-c3c(-c4ccc(F)cc4)nn4cc(C(F)(F)F)ccc34)n2)CC1 [GW621581],4%,4%,0%,0%,0%,0%,30%,33%,0%,5%,0%,7%,0%,16%,16%,0%,0%,0%,0%,10%
Cn1cc(-c2[nH]c3cc(NC(=O)[C@H](N)C4CCCCC4)cc4c3c2C=NNC4=O)cn1,52%,35%,98.3%,94.8%,9%,97.3%,86%,48%,52%,0%,0%,83%,88%,88%,91.8%,87%,65%,67%,46%,14%
C[C@@H]1CC[C@@H](C(=O)Nc2ccccc2)CN1c1cc(-c2ccc3c(N)n[nH]c3c2)nc(N)n1 [GSK2286062],46%,0%,16%,0%,4%,3%,0%,0%,0%,0%,0%,0%,9%,0%,0%,3%,15%,1%,33%,8%
Cl.c1ccc(-c2ccc3c(Nc4ccc5[nH]ccc5c4)ccnc3c2)nc1 [GW440138],0%,1%,0%,0%,9%,46%,0%,12%,0%,9%,0%,0%,0%,0%,0%,0%,0%,0%,0%,0%
Fc1ccc(-c2ncn(C3CCNCC3)c2-c2ccnc(Oc3ccc(-c4ccccc4)cc3)n2)cc1 [SB-245391],22%,25%,22%,29%,14%,44%,3%,9%,26%,0%,0%,25%,23%,23%,25%,36%,15%,19%,18%,15%
COc1cccc(NC(=O)NC2CCN(c3ccnc(Nc4cc(OC)c(OC)c(OC)c4)n3)C2)c1 (stereo not shown) [GSK1379763],0%,80%,3%,0%,39%,0%,12%,56%,81%,0%,0%,0%,0%,0%,0%,0%,0%,9%,8%,12%
